These compounds were tested on Scedosporium aurantiacum CBS 136046 (assay: growth inhibition relative to DMSO control (OD600); higher = more antifungal activity, active = 80 or more; extreme values may be limits of the assay). Conditions: 5 µM; 72 h; 37 °C.
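Further: conidia screened in RPMI 1640 medium under 5% CO2, growth read by spectrophotometer, medium with 0.5% DMSO serving as the untreated reference.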

Growth inhibition, inactive:
CCc1nc(N)nc(N)c1C#CC(C)c1cc(OC)cc(-c2ccncc2)c1 (centres undefined) 48.8%
CCCC(=O)OCCc1ccccc1 0%
Nc1nnc(-c2ccc(Cl)cc2)s1 6.96%
COc1ccc2cc3[n+](cc2c1OCCN(CCn1cncn1)Cc1ccc(F)cc1F)CCc1cc2c(cc1-3)OCO2 2.66%
N#Cc1c(F)c(Cl)c(NCc2ccccc2)c(C#N)c1F 38.1%
COC1CC2CCC(C)C(O)(O2)C(=O)C(=O)N2CCCCC2C(=O)OC(C(C)CC2CCC(OCCO)C(OC)C2)CC(=O)C(C)/C=C(\C)C(O)C(OC)C(=O)C(C)CC(C)/C=C/C=C/C=C/1C (centres undefined) 10.9%
O=C(NC1CCCc2c1[nH]c1ccc(Cl)cc21)c1ccccn1 (centres undefined) 15.1%
COc1cc(Cc2cnc(N)nc2N)c2c(c1OC)OC(C1CC1)C=C2 (centres undefined) 2.07%
CC(C)(C)c1ccc(C(=O)NC(=O)N2CCCc3ccccc32)cc1 0.0285%
C=CCN(C(=O)OCc1ccc([N+](=O)[O-])cc1)C1CCN(CC[C@](C)(CN(C)S(=O)(=O)c2ccccc2)c2ccccc2)CC1 34.9%
C(=C\c1nc2ccccc2[nH]1)/c1ccc2c(c1)OCO2 17.1%

Growth inhibition, active:
Clc1cc(Cl)c2c(c1)CCc1ccccc1C2n1ccnc1 (centres undefined) 80.2%
CC(=O)N1CCN(c2ccc(OCC3COC(Cn4ccnc4)(c4ccc(Cl)cc4Cl)O3)cc2)CC1 (centres undefined) 83.2%
N#C/C(=C1/SC[C@H](c2ccc(Cl)cc2Cl)S1)n1ccnc1 85.6%

Reference: the supplement of paper PMC9897528
